Source: PubChem (several laboratories)
Rows were chosen to be rich in hits. Some 4.3% of all compounds tested hit in one or more screens of this group.
rCAG binder – binds r(CAG) RNA repeats; r(CAG) RNA repeat, TO-PRO-1 dye displacement fluorescence; AID 651821; hit rate 1.3% among 370,000; inhibition, % at 3 µM;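 active means inhibition above the plate cutoff, the mean of all test compounds on that plate plus 3 SD, cut at about 35% in these data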;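 further: 0% = DMSO alone and 100% = 100 µM mitoxantrone as full dye displacement; higher means more dye released from RNA so lower well fluorescence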
FAS-TE inh – blocks the thioesterase domain of human fatty acid synthase | P49327 | recombinant FAS-TE, OMFH fluorogenic substrate, fluorescence endpoint | inhibition, % at 15 µM | hit rate 0.67% among 360,000;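 active means compounds whose normalised, plate-corrected inhibition of enzyme fluorescence in the single-dose primary screen is 50% or more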;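 further: 0% = DMSO with enzyme and 100% = substrate without enzyme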
NR3A LBD binder – modulates the human NR3A ligand-binding domain. hit rate 2.5% among 340,000. Tm shift relative to glycine control, % at 25 µM. NR3A LBD differential scanning fluorimetry, Tm shift; 0% = protein alone, 100% = glycine-bound protein;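 active means melting temperature shift of at least 10% of the positive control shift, at one fixed dose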
NadD block – NadD (S. aureus) enzyme inhibition; purified NadD enzyme, colorimetric absorbance read-out; inhibition, % at 20 µM; hit rate 0.78% among 360,000; in the data active means inhibition above about 26%
Numbers without * were called inactive; · = no result shown.

SMILES | rCAG binder | FAS-TE inh | NR3A LBD binder | NadD block
Nc1[nH]c(C(=O)c2ccc(Br)cc2)c(-c2ccc3ccccc3c2)c1C(=O)NCCc1c[nH]c2ccccc12 | 17.6 | · | · | ·
NS(=O)(=O)c1ccc(CCN2C(=O)/C(=C\c3ccc(Cl)cc3)SC2=S)cc1 | 3.9 | -16.4 | -3.2 | 32.6*
Cc1cc(=O)[nH]c(SCC(=O)Nc2nc3ccccc3s2)n1 | 7.1 | -8.8 | -0.1 | -1.3
COc1cccc(C(=O)/C=C/Nc2ccc(S(=O)(=O)Nc3ncccn3)cc2)c1 | 6.4 | -6.7 | 2.4 | 0.1
Cc1ccc(NC(=S)NC(=O)c2ccc(F)cc2)cc1S(=O)(=O)Nc1cccc(Cl)c1 | 19.9 | 36.9 | 12.6* | 3.1
O=C1/C(=C\c2ccc(O)cc2)SC(=S)N1c1cccnc1 | -5.4 | -6.3 | 29.3* | 31.5*
COc1ccc(O)c(-c2cc(-c3cccc(Br)c3)n[nH]2)c1 | 26.5 | 21.0 | 15.8* | 1.0
Cc1nn(C(C)(C)C)c(C)c1/C=N/OC(=O)Nc1ccc(Cl)cc1 | -3.8 | 26.5 | 10.9* | -5.8
Oc1ccc(NC(=S)Nc2ccc(F)cc2)cc1 | -1.1 | -3.6 | 8.7 | 0.8
Cc1ccc(-c2cc(C(=O)NN=Cc3ccc(N(C)C)cc3)[nH]n2)cc1C | 15.3 | · | · | ·
O=C1CC2c3cc(-c4cc5ccccc5o4)ccc3CCN2C(=O)CN1Cc1ccccc1 (centres undefined) | 5.3 | · | · | ·
CCOc1ccc(N/C=C/C(=O)c2ccc(OC)cc2)cc1 | 1.9 | -2.8 | 1.6 | 6.0
COc1ccccc1/C=C/C=N/n1c(C2CCCCC2)n[nH]c1=S | 13.2 | 6.6 | 12.5* | 2.4
Cc1cccc(NC(=O)CN2C(=O)S/C(=C\C(=O)Nc3ccc(Cl)cc3)C2=O)c1 | 3.4 | -2.8 | 8.8 | 1.9
CC(=NNc1ccc2ccccc2n1)c1ccccc1O | 7.9 | 26.2 | 24.4* | -2.4
CCOC(=O)[C@@H]1CSCCS(=O)(=O)N1Cc1ccc(C(F)(F)F)cc1 | 0.6 | · | · | ·
COCCNC(=O)COc1cc(=O)n(C)c2ccccc12 | 1.5 | -6.6 | -0.3 | -1.4
O=C(CNc1cccc(C(F)(F)F)c1)N/N=C/c1cn(-c2ccccc2)nc1-c1ccccc1 | 8.6 | 14.4 | 34.3* | 11.7
O=C(Cn1nnc(-c2ccccc2NC(=O)c2cccs2)n1)Nc1ccccc1 | 5.6 | 19.2 | 22.3* | -0.6
O=C(Nc1ccccc1)Nc1ccccc1NS(=O)(=O)c1cccs1 | 17.5 | 3.6 | 22.2* | -6.4
O=C(NCCc1c[nH]c2ccccc12)c1ccc(Cl)cc1 | -0.9 | 5.1 | 29.2* | -7.9
O=C(N/N=C/c1ccc(Cl)cc1)Nc1ccccc1 | -0.3 | 17.6 | 13.4* | -7.6
CCOC(=O)Cn1c(=NC(=O)c2nc3ccccc3s2)sc2cc(S(N)(=O)=O)ccc21 | 8.9 | -8.8 | -3.9 | 19.2
COc1ccc(OC)c(NC(=O)c2cc(-c3cc(C)cc(C)c3O)n[nH]2)c1 | 1.5 | 3.4 | 20.0* | 5.2
O=C(Nc1ccc(S(=O)(=O)NCc2ccccc2)cc1)Nc1ccc2c(c1)OCO2 | · | 1.2 | 35.8* | 1.6
SMILES | rCAG binder | FAS-TE inh | NR3A LBD binder | NadD block
O=C(CSc1nnc(-c2ccco2)n1Cc1ccco1)c1ccc([N+](=O)[O-])cc1 | 14.4 | · | · | ·
COC(=O)N/N=C/c1c[nH]c2ccccc12 | 1.0 | -14.8 | -14.2 | -0.8
CC1(C(=O)NS(=O)(=O)c2cccc(C#N)c2)CCN1C(=O)C1(c2ccc(Cl)cc2)CCC1 (centres undefined) | 30.0 | -5.7 | · | 1.1
COC(=O)[C@]12C[C@H](CC(=O)NCc3ccccc3)C(=O)N(CCC3=CCCCC3)C1=C[C@H](COCc1ccccc1)O[C@@H]2C | 5.1 | · | · | ·
CN1CCCCC(NC(=O)CSc2ccccc2)C1=O (centres undefined) | 0.7 | · | · | ·
Cc1ccc(C(C)C)c(OCC(=O)NNC(=O)Nc2ccccc2)c1 | -1.2 | 7.3 | -1.3 | 0.7
CCOC(=O)COc1ccc(S(=O)(=O)Nc2ccc3c(c2)OCO3)cc1 | 2.3 | 2.5 | 13.7* | 1.5
Cc1cc(NC(=O)c2ccc(NS(=O)(=O)c3ccccc3F)cc2)no1 | 7.4 | · | · | ·
O=C(Cn1nc(-c2ccccc2)ccc1=O)NCCc1ccccc1F | 1.7 | · | · | ·
